# Measured values taken from PubChem BioAssay.
# Calls of active or inactive are those of the source.
# Tests used:
# [1] = tested on: Plasmodium falciparum Sir2 (PF13_0152, Sir2A); test: pfSir2 binders on small-molecule microarrays, primary screen, biochemical, small-molecule microarray, 635 nm fluorescence (AID 1098); conditions: small-molecule microarray binding, fluorescence 635 nm; higher = more signal;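 further: score merges spot fluorescence intensity with its signal-to-noise ratio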
# [2] = small-molecule microarray binders of probe aDKK1, primary screen, biochemical, biotinylated probe, 635/667 nm fluorescence (AID 1099); conditions: higher = more signal;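 further: score merges 667nm spot fluorescence with signal to noise across triplicate slides; reference of the scale not given here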
# [3] = small-molecule microarray binders of probe aCHRDL2, primary screen, biochemical, biotinylated probe, 635/667 nm fluorescence (AID 1100); conditions: higher = more signal
# [4] = splicing luciferase reporter signal modulators, primary screen, spliceosome inhibition project, cell-based, HEK293, splice +/- reporter (AID 1101); conditions: luminescence, 24 h, higher = more signal, called active from +8 up or from −8 down;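 further: HEK293 cells carrying a splicing-competent luciferase reporter gene; test concentration not given here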
# [5] = target: Fibroblast growth factor 10 (Homo sapiens) (UniProt O15520); test: FGF10 binders on small-molecule microarrays, primary screen, biochemical, small-molecule microarray, 635 nm fluorescence (AID 1102); conditions: FGF10 binding, fluorescence 635 nm, higher = more signal
# [6] = tested on: glycogen synthase kinase-3 (GSK3A per assay name; protocol says GSK3B); test: GSK3 binders on small-molecule microarrays, primary screen, biochemical, small-molecule microarray, 635 nm fluorescence, GSK3A (AID 1103); conditions: small-molecule microarray binding, fluorescence 635 nm; higher = more signal; further: the record names both GSK3A and GSK3B
# [7] = target: Epidermal growth factor receptor (Homo sapiens) (UniProt P00533); test: EGFR binders on small-molecule microarrays, primary screen, biochemical, small-molecule microarray, 635 nm fluorescence (AID 1104); conditions: EGFR binding, higher = more signal;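 further: score merges 667 nm emission intensity with spot signal to noise over triplicate slides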
# [8] = target: Follistatin-related protein 3 (Homo sapiens) (UniProt O95633); test: FSTL3 binders on small-molecule microarrays, primary screen, biochemical, small-molecule microarray, 635 nm fluorescence (AID 1105); conditions: FSTL3 binding, higher = more signal;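 further: score merges emission near 667 nm and signal to noise per printed spot across three slides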
# [9] = target: Dickkopf-related protein 1 (Homo sapiens) (UniProt O94907); test: DKK1 binders on small-molecule microarrays, primary screen, biochemical, small-molecule microarray, 635 nm fluorescence scan (AID 1106); conditions: DKK1 binding, higher = more signal;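 further: score merges emission near 667 nm with signal to noise over three replicate slides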
# [10] = tested on: Inhibin beta A chain (activin A); test: INHBA (activin A) binders on microarrays, primary screen, biochemical, small-molecule microarray, 635 nm fluorescence scan (AID 1107); conditions: small-molecule microarray binding, higher = more signal;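 further: mouse activin A protein probed at 4.33 µg/mL on printed slides; score merges bound-protein fluorescence near 667 nm with spot signal-to-noise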
# Chain of Epidermal growth factor receptor (Homo sapiens) (P00533 whole entry, looked up): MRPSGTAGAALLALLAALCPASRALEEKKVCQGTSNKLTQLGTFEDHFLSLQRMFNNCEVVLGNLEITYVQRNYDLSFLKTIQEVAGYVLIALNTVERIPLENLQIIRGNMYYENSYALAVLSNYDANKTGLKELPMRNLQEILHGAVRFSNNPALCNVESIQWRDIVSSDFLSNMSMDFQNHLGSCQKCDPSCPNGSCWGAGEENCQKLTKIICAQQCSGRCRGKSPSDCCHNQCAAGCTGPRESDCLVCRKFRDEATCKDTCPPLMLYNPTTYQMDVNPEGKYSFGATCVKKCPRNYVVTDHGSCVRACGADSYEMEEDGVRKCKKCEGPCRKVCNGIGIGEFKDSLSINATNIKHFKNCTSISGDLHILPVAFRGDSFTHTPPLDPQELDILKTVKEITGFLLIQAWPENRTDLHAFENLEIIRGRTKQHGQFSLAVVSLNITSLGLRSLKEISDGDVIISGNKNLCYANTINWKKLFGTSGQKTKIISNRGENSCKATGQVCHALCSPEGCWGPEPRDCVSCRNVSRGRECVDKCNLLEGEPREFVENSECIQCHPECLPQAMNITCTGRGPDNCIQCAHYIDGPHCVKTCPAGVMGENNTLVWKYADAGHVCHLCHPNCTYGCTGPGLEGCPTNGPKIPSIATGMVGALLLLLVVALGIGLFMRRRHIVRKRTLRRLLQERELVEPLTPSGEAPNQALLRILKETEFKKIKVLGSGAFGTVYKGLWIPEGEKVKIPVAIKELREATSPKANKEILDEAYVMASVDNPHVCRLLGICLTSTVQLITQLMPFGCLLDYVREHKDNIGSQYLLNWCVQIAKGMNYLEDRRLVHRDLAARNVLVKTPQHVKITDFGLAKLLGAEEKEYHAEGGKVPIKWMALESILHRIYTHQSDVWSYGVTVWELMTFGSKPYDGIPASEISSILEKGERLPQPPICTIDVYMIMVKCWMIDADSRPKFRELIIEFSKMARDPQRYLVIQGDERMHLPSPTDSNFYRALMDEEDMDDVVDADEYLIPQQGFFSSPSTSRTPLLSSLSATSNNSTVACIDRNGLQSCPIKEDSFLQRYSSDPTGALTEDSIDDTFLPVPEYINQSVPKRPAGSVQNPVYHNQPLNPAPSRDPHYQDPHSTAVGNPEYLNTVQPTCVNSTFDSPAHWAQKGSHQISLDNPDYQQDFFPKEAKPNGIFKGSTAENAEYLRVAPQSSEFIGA
# Chain of Follistatin-related protein 3 (Homo sapiens) (O95633 whole entry, looked up): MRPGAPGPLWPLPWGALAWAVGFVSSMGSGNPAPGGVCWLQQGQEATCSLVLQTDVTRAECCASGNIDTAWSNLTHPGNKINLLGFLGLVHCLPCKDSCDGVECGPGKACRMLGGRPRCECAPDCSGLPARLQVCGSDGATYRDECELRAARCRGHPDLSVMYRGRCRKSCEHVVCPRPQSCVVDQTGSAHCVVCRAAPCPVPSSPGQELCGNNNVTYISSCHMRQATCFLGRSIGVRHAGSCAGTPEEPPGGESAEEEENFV
# Chain of Fibroblast growth factor 10 (Homo sapiens) (O15520 whole entry, looked up): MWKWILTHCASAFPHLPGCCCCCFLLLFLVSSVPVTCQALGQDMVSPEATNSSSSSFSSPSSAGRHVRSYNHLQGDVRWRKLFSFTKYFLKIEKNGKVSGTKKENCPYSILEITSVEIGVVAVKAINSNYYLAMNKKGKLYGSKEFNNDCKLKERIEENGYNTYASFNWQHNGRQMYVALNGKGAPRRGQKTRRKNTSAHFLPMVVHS
# Chain of Dickkopf-related protein 1 (Homo sapiens) (O94907 whole entry, looked up): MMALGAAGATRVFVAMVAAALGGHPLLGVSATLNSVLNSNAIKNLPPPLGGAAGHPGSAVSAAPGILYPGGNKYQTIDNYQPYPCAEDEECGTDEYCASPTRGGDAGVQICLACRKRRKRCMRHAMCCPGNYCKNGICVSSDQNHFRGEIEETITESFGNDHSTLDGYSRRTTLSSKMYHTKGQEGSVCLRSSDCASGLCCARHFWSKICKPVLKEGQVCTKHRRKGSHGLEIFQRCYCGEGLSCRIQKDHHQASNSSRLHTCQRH
SMILES,composite z-score [1],composite z-score [2],composite z-score [3],z-score [4],composite z-score [5],composite z-score [6],composite z-score [7],composite z-score [8],composite z-score [9],composite z-score [10]
O=C1C[C@]2(c3ccc([N+](=O)[O-])cc3)C(=O)N(Cc3ccccc3)c3cc(CO)ccc3[C@H]2N1CC12CC3CC(CC(C3)C1)C2,-1.44,1.03,0.259,1.39 (inactive),-0.36,-0.855,-0.478,-0.791,-0.852,-0.544
COc1cc2c(cc1OC)CN(C(=O)[C@H]1[C@@H]3C(=O)O[C@@H](c4ccccc4)[C@@H](c4ccccc4)N3[C@@H](c3ccc(OCCO)cc3)[C@]13C(=O)Nc1ccc(C#CCCO)cc13)CC2,0.903,-0.269,0.33,-0.296 (inactive),1.4,1.29,0.292,1.37,0.167,0.813
CCOC(=O)C1=CC[C@@H](c2ccccc2)N(S(=O)(=O)c2ccc(C)cc2)C1,0.243,0.617,0.931,0.259 (inactive),-0.0077,0.121,0.0223,0.36,0.107,1.29
CN(C)CCCCNC(=O)[C@H]1C[C@H]2C(=O)N3CCC[C@H]3C(=O)N2[C@H]1c1ccc(O)cc1,0.0292,-1.21,-0.65,-2.27 (inactive),-1.51,-0.0328,-0.364,0.398,-0.414,-0.984
COc1cc(OC)c(C(O)C2C=CC3C(=O)N(c4ccccc4)C(=O)C3N2Nc2ccc(C#N)cc2)cc1Br (stereo not given),0.842,1.56,1.4,1.47 (inactive),1.18,0.687,0.763,0.95,-0.0884,0.664
CC(C)C(=C=CC[C@@H](O)c1ccccc1OCCO)C[C@@H](O)COCc1ccccc1,1.23,0.469,0.264,-2.12 (inactive),1.35,-0.0582,0.22,0.589,-0.691,1.35
CON(C)C(=O)C=C1C[C@@H](c2cccc(Cl)c2)O[C@@H](c2cccc(Cl)c2)O1,1,0.0204,-0.126,-1.16 (inactive),-0.148,0.846,-0.185,0.243,0.484,0.9
CCCC[C@@H]1C[C@H]1[C@@H](NC(=O)c1ccccc1)c1ccc(Cl)cc1,-1.24,0.15,1.01,-1.93 (inactive),-1.38,-1.78,-1.77,-2.35,-1.36,0.39
CN1C(=O)[C@@]2(CCS(=O)(=O)c3ccccc3)N=C(c3ccc(OCCCO)cc3)O[C@H]2c2ccccc21,1.12,0.0859,0.861,-1.06 (inactive),0.939,1.32,0.364,1.05,0.172,0.615
C=C(C(=O)CC[C@H](OC(=O)c1cccnc1)c1ccc(CO)o1)C(C)C,1.08,0.0114,-0.239,0.586 (inactive),0.866,0.836,0.0193,0.406,0.603,0.935
Cc1ccc(F)cc1S(=O)(=O)N[C@@H]1CCN(Cc2ccc(OC(C)C)cc2)C1,-0.38,-0.428,-0.272,2.97 (inactive),-0.514,-0.654,-0.662,-0.746,0.183,0.834
C=CCNC(=O)[C@@H]1[C@H]2C(=O)O[C@H](c3ccccc3)[C@H](c3ccccc3)N2[C@H](c2ccccc2OCCO)[C@@]12C(=O)N(C(=O)OCCOC)c1ccc(C#CC3=CCCCC3)cc12,1.26,0.057,0.144,-1.1 (inactive),1.15,1.16,0.469,0.831,0.373,-0.0496
C=CCNC(=O)[C@@H]1[C@H]2C(=O)O[C@H](c3ccccc3)[C@H](c3ccccc3)N2[C@H](c2ccc(OCCO)cc2)[C@@]12C(=O)N(C(=O)OCCOC)c1ccc(C#CC3=CCCCC3)cc12,1.11,0.331,-0.112,-0.57 (inactive),0.957,1.28,0.552,1.06,0.44,0.726
CCOC(=O)C1=CC[C@@H](c2ccc([N+](=O)[O-])cc2)N(S(=O)(=O)c2ccc(C)cc2)[C@H]1c1ccccc1,0.992,0.291,0.304,-0.8 (inactive),1.21,0.154,0.764,1.26,0.293,0.521
COCCOC(=O)N1C(=O)[C@@]2(c3cc(C#Cc4ccc(OC)cc4)ccc31)[C@H](C(=O)NC[C@H](O)c1ccccc1)[C@H]1C(=O)O[C@H](c3ccccc3)[C@H](c3ccccc3)N1[C@@H]2c1ccc(O)cc1,0.557,0.139,0.234,-0.577 (inactive),1.17,1.35,0.725,1.41,0.95,0.033
NC(=O)N1C(=O)C2C(C1=O)C1C=C(c3ccc(CO)cc3)C2C(C2CC2)N1Cc1sc2ccccc2c1Cl (stereo not given),0.834,-0.0675,0.102,-0.72 (inactive),1.25,1.12,0.553,1.21,0.307,-0.115
COc1ccc([Si](C)(C)[C@H]2[C@H](CC(=O)N3Cc4ccccc4C[C@H]3CO)O[C@@]3(C(=O)N(Cc4cccc(N5CCCCC5=O)c4)c4ccccc43)[C@@H]2C)cc1,1.2,-0.205,-0.181,-0.519 (inactive),1.14,0.262,0.795,1.27,1.12,0.94
COCCOC(=O)N1C(=O)[C@@]2(c3ccccc31)[C@H](C(=O)N1CCN(c3ncccn3)CC1)[C@H]1C(=O)O[C@H](c3ccccc3)[C@H](c3ccccc3)N1[C@@H]2c1ccc(OCCO)cc1,1.02,0.657,0.422,-0.471 (inactive),1.24,0.402,1,1.03,0.286,0.252
O=C1OC[C@@H](c2ccccc2)N2CC(/C=C/c3ccccc3)=CC12 (stereo not given in full),-0.0726,-0.144,0.537,-0.521 (inactive),-0.529,-0.511,-2.06,-1.16,-1.15,0.0575
CCOC(=O)C[C@H]1[C@H](OC(=O)c2ccc(C(=O)c3ccccc3)cc2)[C@@H](NC(=O)c2ccc3ccccc3c2)c2cc(OCCCO)ccc2N1C(=O)c1ccccc1,0.422,0.489,0.17,-0.072 (inactive),0.734,0.993,0.0993,0.786,0.105,0.007
O=C1O[C@H](c2ccccc2)[C@H](c2ccccc2)N2[C@H]1[C@@H](C(=O)O)[C@]1(C(=O)Nc3ccccc31)[C@H]2c1ccc(O)cc1,0.663,-0.391,0.253,-0.531 (inactive),0.619,-0.219,-0.552,-0.532,-0.836,-1.37
COc1ccc(C(O)C2C=CC3C(=O)N(c4ccccc4)C(=O)C3N2Nc2ccccc2)cc1OCc1ccccc1 (stereo not given),0.964,0.294,0.77,0.161 (inactive),1.21,1.29,-0.0831,1.29,-0.0662,0.726
C=CC[C@H](OC(=O)Nc1ccc(OC)cc1)c1ccc(O)c2ccccc12,1.24,0.121,0.0255,3.32 (inactive),0.82,1.29,0.547,1.26,0.92,1.05
CC(C)C[C@@H]1NC(=O)[C@H]2C[C@@H](C(=O)NCCCCCC[N+](C)(C)C)[C@@H](c3cccc(OCCO)c3)N2C1=O,1.14,-0.231,-0.0365,-0.713 (inactive),0.293,0.661,0.109,0.504,0.438,0.682
O=C1O[C@@H](c2ccccc2)[C@@H](c2ccccc2)N2[C@@H](c3ccccc3OCCO)[C@]3(C(=O)Nc4ccc(C#CC5=CCCCC5)cc43)[C@@H](C(=O)NC[C@H](O)c3ccccc3)[C@H]12,1.3,-0.108,-0.149,-1.13 (inactive),0.717,1.3,0.496,1.22,0.352,0.623
CC[C@H]1C2=C3C(CC[C@H]4C(OCc5ccc(F)cc5C(F)(F)F)OC[C@](C)([C@@H]34)N(C(=O)OC(C)(C)C)C2)C2COC(=O)OCC21 (stereo not given in full),0.282,0.817,1.12,-0.499 (inactive),-0.0217,0.737,0.128,0.719,-1.02,1.06
